Screens deposited in PubChem by several laboratories.
Rows were chosen to be rich in hits. Some 2.6% of all compounds tested hit in one or more screens of this group.
TLR9-MyD88 block: inhibitors of human TLR9-MyD88 binding. inhibition, % at 4.98 µM. CHO BLA complementation TLR9-MyD88, CCF4 FRET ratio. Q9NR96+Q99836. 0.21% of 340,000 active. AID 504734;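 active means inhibition above the mean over all tested compounds plus 3 SD, cut at about 21% in these data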;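 further: 0% = DMSO only wells and 100% = clavulanate BLA inhibitor control wells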
PRMT1 inh: inhibitors of human PRMT1. Q99873. recombinant PRMT1, activity-based probe fluorescence polarization. inhibition, % at 2.79 µM. 1.3% of 370,000 active. AID 652257;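 active means inhibition above about 21% made by adding two undisclosed values, limit read from the data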
Target sequence (Q99873 whole entry, looked up): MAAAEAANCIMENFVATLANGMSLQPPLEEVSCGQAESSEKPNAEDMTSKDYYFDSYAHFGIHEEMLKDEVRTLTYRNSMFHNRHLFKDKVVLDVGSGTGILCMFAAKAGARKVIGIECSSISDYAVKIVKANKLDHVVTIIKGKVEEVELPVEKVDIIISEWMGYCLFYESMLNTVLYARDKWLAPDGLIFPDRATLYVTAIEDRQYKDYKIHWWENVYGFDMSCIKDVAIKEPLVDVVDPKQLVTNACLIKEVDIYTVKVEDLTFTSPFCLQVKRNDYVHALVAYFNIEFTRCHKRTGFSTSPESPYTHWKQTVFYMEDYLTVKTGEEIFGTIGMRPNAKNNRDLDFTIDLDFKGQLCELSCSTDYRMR
ABHD5 PLIN5 PPI: ABHD5-PLIN5 protein interaction inhibition | Q00G26+Q8WTS1 | Split G. princeps luciferase complementation, luminescence, 4 h | inhibition, % at 4 µM | 0.78% of 360,000 active;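 active means inhibition above the mean inhibition across every tested compound plus 3 SD, cut at about 22% in these data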;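 further: 0% = DMSO only wells and the 100% control is not disclosed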
Exocytosis inh: lytic granule exocytosis inhibition. 0.66% of 360,000 active. inhibition, % at 10 µM. TALL-104 LAMP-1 surface exposure, flow cytometry; cells stimulated with thapsigargin and PMA;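 active means inhibition above about 55%, limit read from the data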
TLR4-MyD88 BLA: TLR4-MyD88 interaction inhibition in cells. HeLa CL3-4 TLR4/MyD88 BLA complementation, FRET ratio. inhibition, % at 8.4 µM. 0.18% of 200,000 active. AID 861; in the data active means inhibition above about 25%;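 further: 0% = vehicle and 100% = reference inhibitor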
NOD2-RIPK2 inh: inhibitors of human NOD2-RIPK2 interaction; inhibition, % at 4.98 µM; O43353; 0.38% of 360,000 active; CHO BLA complementation NOD2-RIPK2, CCF4 ratio; in the data active means inhibition above about 21%;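 further: 0% = vehicle only and 100% = reference blocker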
NOD2-RIPK2 conf: confirmation of human NOD2-RIPK2 interaction inhibitors; shares compounds with NOD2-RIPK2 inh; CHO cells, NOD2-RIPK2 BLA complementation, CCF4 FRET; inhibition, % at 4.98 µM; 70% of 1,200 active;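 active means mean inhibition across replicates above a set limit taken from the earlier primary screen, cut at about 21% in these data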;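 further: 0% = DMSO-only wells and the high end = clavulanate BLA-blocked wells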
NOD2 BLA counter: hits BLA reporter in NOD2-RIPK2 inhibitor counterscreen. 57% of 1,200 active. shares compounds with NOD2-RIPK2 inh. AID 624371. CHO BLA reporter, CCF4 FRET ratio. inhibition, % at 4.98 µM;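 active means mean inhibition above the low-control mean inhibition plus three low-control SD, cut at about 11% in these data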;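 further: 0% = DMSO only wells and 100% = clavulanate high control wells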
Numbers without * were called inactive; . = not tested or not shown.

SMILES	TLR9-MyD88 block	PRMT1 inh	ABHD5 PLIN5 PPI	Exocytosis inh	TLR4-MyD88 BLA	NOD2-RIPK2 inh	NOD2-RIPK2 conf	NOD2 BLA counter
Cc1cc([N+](=O)[O-])ccc1-c1ccc(/C=N/NC(=O)c2ccc(Br)o2)o1	1.2	-0.2	9.9	6.2	.	40.4*	32.2*	47.9*
COc1ccc(CCNC(=O)C/C(C)=N/NC(=O)c2ccc([N+](=O)[O-])cc2Cl)cc1OC	-4.5	-1.1	0.7	-1.0	.	45.9*	-4.0	-2.2
COCCN(CCOC)C(=O)[C@@H](Cc1ccccc1)NC(=O)[C@H]1O[C@@H](n2ccc(N)nc2=O)[C@H](O)[C@@H]1O	.	-0.8	.	.	.	.	.	.
O=C(O)CSc1ncccn1	8.6	-1.2	-7.4	-1.9	7.0	-15.0	.	.
NC(=O)NC(=O)CC1S/C(=N/N=C/c2ccccc2)NC1=O (stereo not given)	3.0	13.0	8.4	-3.7	-3.0	10.9	.	.
Cc1ccc(S(=O)(=O)CCC(=O)OCC(=O)c2cc(C)ccc2C)cc1	-19.7	1.5	6.7	-5.7	.	-1.6	.	.
O=C(NCc1ccccc1)C(CCc1ccccc1)n1c(=O)c(-c2cc3ccccc3[nH]2)nc2ccccc21 (stereo not given)	.	-2.3	10.2	3.8	.	50.1*	46.4*	68.8*
COc1ccccc1Cc1c(C(C)(C)C)nc2cc(C)c(Br)c(C)n12	.	1.7	-20.7	3.4	.	24.3*	-3.2	12.1*
CCOC(=O)C1=C(C)N(C)C(C)=C(C(=O)OCC)C1c1ccccc1	-25.4	-2.0	-0.4	2.4	0.0	53.0*	-8.0	-2.4
CCN1C/C(=C/c2ccc(N3CCOCC3)cc2)C(=O)/C(=C/c2ccc(N3CCOCC3)cc2)C1	7.6	2.0	58.4*	-3.9	19.7	22.8*	38.7*	34.1*
CCOc1ccc(CNC(=O)c2ccc(Sc3ccc(Cl)cc3)c(NC(C)=O)c2)cc1	4.1	-3.4	-4.8	5.3	-4.4	33.4*	1.1	1.6
O=C(O)CN1C(=O)c2cccc3c(Br)ccc1c23	1.3	-1.4	-7.3	-0.9	.	7.0	.	.
COC(=O)c1ccc(N2C(c3cc(OC)cc(OC)c3)=Cc3ccc(-c4cccnc4)cc3C2CC(=O)C2CC2)cc1 (stereo not given)	.	-0.8	1.0	8.2	.	-7.7	.	.
COc1ccc(Nc2nnc(SCC(=O)N3CC(=O)Nc4ccccc43)s2)cc1	-1.4	-3.1	-2.0	-10.6	3.0	26.6*	3.5	-7.6
CCOC(=O)C1CSCCS(=O)(=O)N1Cc1ccc(Br)cc1 (stereo not given)	.	2.8	.	.	.	.	.	.
C[C@@H]1CN([C@@H](C)CO)C(=O)CCCn2nncc2CO[C@@H]1CN(C)C(=O)Nc1ccc(C(C)(C)C)cc1	-3.2	-0.5	6.0	17.0	.	6.5	.	.
Cc1cc(-c2n[nH]c(=S)n2N=Cc2cc(Br)ccc2F)n[nH]1	.	7.1	.	.	.	.	.	.
CC(C)(C)NC(=S)N/N=C\c1ccc(-c2ccc([N+](=O)[O-])cc2)o1	.	5.3	-2.5	-13.2	.	43.4*	81.3*	82.6*
COC(=O)c1ccc(N2C(c3cc(OC)cc(OC)c3)=Cc3ccc(-c4ccc(C(N)=O)cc4)cc3C2CC(=O)C2CC2)cc1 (stereo not given)	.	2.6	8.6	-5.2	.	34.4*	35.7*	58.5*
CCOC(=O)C1=C(c2ccccc2)N=c2s/c(=C\c3ccc(O)cc3)c(=O)n2C1c1cccs1 (stereo not given)	-4.7	-2.1	-16.1	-2.9	20.4	24.9*	31.3*	41.7*
COc1ccc(OC)c(NC(=O)c2ccccc2N(Cc2ccccc2)C(=O)C(C)Cl)c1 (stereo not given)	.	8.7	.	.	.	.	.	.
Cc1ccc(S(=O)(=O)c2nc(-c3ccccc3)oc2SCC(=O)NCC2CCCO2)cc1 (stereo not given)	-5.1	-0.5	2.4	9.2	.	-6.2	.	.
CCN(CC)c1ccc2c(C)c(-c3ccc(N)cc3)c(=O)oc2c1	12.3	-2.0	-6.0	25.0	14.9	27.3*	23.6*	32.7*
O=C(Nc1ccc(F)cc1)OCc1cn(Cc2ccccc2F)nn1	.	-2.8	.	.	.	.	.	.
